Only some compounds are listed: those with a hit (about 8.9% of all), similar ones and a draw of the others.
ALOX12 inhib – 12-hLO (ALOX12) enzyme inhibition; 0.12% of 150,000 active; Potency, µM (titrated, usually from 57.1 µM), without a hit: at the highest dose activity change, negative = inhibition, usual class: inhibitors; purified 12-hLO, xylenol orange hydroperoxide absorbance; also: potency is read from the fitted curve at half-maximal effect; nearly all actives have a fitted effect of over 55% in size
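Hydroperoxide output read as Fe(III)-xylenol orange absorbance, 573-to-405 nm ratio, after 30 min reaction with 40 uM arachidonic acid. Enzyme: 150 nM purified human 12hLO, 15 min compound preincubation; 25 mM Hepes pH 7.0, room temperature.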
NPSR antag – blocks cAMP signaling of the human neuropeptide S receptor; Q6W5P4; CHO-NPSR cells, cAMP TR-FRET, antagonist mode; Potency, µM (highest dose often 38.3 µM), for the others: at the top dose activity change, negative = inhibition, hits mostly inhibitors; 1% of 220,000 active; AID 1461; also: potency is read from the fitted curve at half-maximal effect; nearly all actives have a fitted effect of over 50% in size
IMPase Li cell – membrane-permeable IMPase blocker, potentiated with lithium; CHO-M1 cells, IP1 TR-FRET (IP-One), carbachol + lithium; Potency, µM (titrated, usually from 59.4 µM), for the others: at the highest dose activity, negative = IMPase inhibition, usual class: inhibitors; 0.35% of 210,000 active; AID 1457;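 also: IP1 builds up when IMPase is blocked and the TR-FRET signal falls; potency is read from the fitted curve at half-maximal effect; plate controls were basal vehicle for no effect and high inhibitor control for full effect; nearly all actives have a fitted effect of over 50% in size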
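Test compounds were applied to CHO-M1 cells previously cultured for 16–30 h at 2000 per well. A small lithium amount accompanied them; after 30 min at 37C, IP1 was quantified by TR-FRET.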
HPGD block – blocks human HPGD enzyme activity; purified HPGD, NADH fluorescence kinetic, PGE2 substrate; Potency, µM, inactives show at the highest dose activity change, negative = inhibition, most hits filed as inhibitors; 4.3% of 150,000 active; AID 894; active = well fitted inhibition curve with a large enough effect, not every such curve was filed as active; inconclusive = small, poorly fitted or top-dose-only effect, or another doubt; inactive = no such curve, though single readings can be large or run the other way; also: potency is read from the fitted curve at half-maximal effect
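NADH formation kinetics: reaction with 30 uM PGE2 and 1 mM NAD+ (final), 20 nM enzyme, Tris-HCl pH 8 with Tween 20, after 15 min compound preincubation at room temperature. Fluorescence change, last versus first of five reads.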
ALDH1A1 block – blocks purified human ALDH1A1 activity. Purified ALDH1A1, NADH fluorescence, propionaldehyde substrate. 7.3% of 220,000 active. Potency, µM (highest dose often 75.3 µM), for the others: top-dose activity, negative = inhibition, hits mostly inhibitors. P00352; active = well fitted inhibition curve with a large enough effect, not every such curve was filed as active; inconclusive = small, poorly fitted or top-dose-only effect, or another doubt; inactive = no such curve, though single readings can be large or run the other way;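 also: potency is read from the fitted curve at half-maximal effect; plate controls were no enzyme wells and a reference inhibitor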
Target sequence (P00352 whole entry, looked up): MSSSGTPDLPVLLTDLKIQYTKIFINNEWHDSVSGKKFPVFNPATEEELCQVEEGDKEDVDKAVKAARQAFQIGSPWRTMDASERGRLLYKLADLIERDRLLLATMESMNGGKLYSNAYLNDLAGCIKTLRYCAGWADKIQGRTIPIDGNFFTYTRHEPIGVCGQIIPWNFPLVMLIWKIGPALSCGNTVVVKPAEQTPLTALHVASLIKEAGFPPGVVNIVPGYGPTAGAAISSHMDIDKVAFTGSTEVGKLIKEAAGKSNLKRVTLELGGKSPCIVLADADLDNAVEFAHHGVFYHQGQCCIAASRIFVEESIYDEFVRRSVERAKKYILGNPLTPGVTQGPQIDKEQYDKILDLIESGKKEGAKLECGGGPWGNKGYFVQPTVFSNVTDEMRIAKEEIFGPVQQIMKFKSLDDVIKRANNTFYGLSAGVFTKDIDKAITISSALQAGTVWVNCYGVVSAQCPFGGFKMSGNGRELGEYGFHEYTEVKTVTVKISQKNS
IMPase inh – IMPase inhibition in cells; P97697; CHO-M1 cells, IP1 accumulation, HTRF TR-FRET ratio; inhibition (IP1 accumulation), % at 46.1 µM; 120,000 tested, under 10 active; active = well fitted curve in the direction sought with a large enough effect in the signal ratio, not every such curve was filed as active; inconclusive = small, poorly fitted or top-dose-only effect, or a change in a side signal; inactive = no such curve, though single readings can be large or run the other way; the % refers to the signal ratio;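 also: cells stimulated with carbachol in lithium chloride buffer; plate controls were DMSO basal wells for no effect and reference inhibitor wells for full effect; higher means more IMPase inhibition seen as more IP1 and lower FRET ratio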
Target sequence (P97697 whole entry, looked up): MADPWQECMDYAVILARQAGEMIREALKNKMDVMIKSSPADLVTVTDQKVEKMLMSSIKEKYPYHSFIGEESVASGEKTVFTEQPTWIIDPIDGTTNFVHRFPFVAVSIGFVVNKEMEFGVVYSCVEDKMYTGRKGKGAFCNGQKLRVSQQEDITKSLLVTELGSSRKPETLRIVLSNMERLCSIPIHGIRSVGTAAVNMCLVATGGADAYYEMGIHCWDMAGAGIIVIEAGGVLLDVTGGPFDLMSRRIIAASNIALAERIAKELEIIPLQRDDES
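Carbachol-driven Gq signalling in CHO-M1 cells (2000/well) generates IP1. Compounds that block IMPase raise IP1 and so reduce the FRET signal from Eu-anti-IP1 and d2-IP1 after a 10 min room-temperature lysis.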
The depositor's hits bear a star; u = inconclusive; x = not tested or not shown; ! = not active in a repeat; [ ] = dose if it differs, or a comment. Unless noted, calls follow the shape of the dose curve; as a rule, active = well fitted curve in the direction sought with a large enough effect; inconclusive = small, poorly fitted or top-dose-only effect, or another doubt; inactive = no such curve, though single readings can be large; an effect the other way counts as inactive or inconclusive. Unless noted, % is scaled to controls: 0 for no effect and ±100 for the full control effect.

SMILES	ALOX12 inhib	NPSR antag	IMPase Li cell	HPGD block	ALDH1A1 block	IMPase inh
COc1ccc2cnnc(SCC(=O)Nc3ccccc3)c2c1OC	-1%	10%	1%	25µM*	u	x
C#CCNC(=O)C1=C[C@H](c2ccc(C(F)(F)F)cc2)C[C@H](OCc2ccc(CO)cc2)O1	x	37%	8%	x	28µM*	x
COc1ccc(OC)c(Nc2nc(-c3cccs3)cs2)c1	1%	-18%[46.1 µM]	9%	-23%	-8%	-4
CCCCOc1ccc(C(=O)N/C(=C\c2ccc([N+](=O)[O-])cc2)C(=O)OCc2ccco2)cc1	5%	-23%	-1%	-2%	-9%	x
CN1CCC2(CC1)N=C(c1ccc(F)cc1)C(=S)N2C(=O)c1ccccc1	1%	-4%[46.1 µM]	x	x	22µM*	11
Cc1ccc(-c2nnc3sc(CCc4ccccc4)nn23)cc1	-3%	-23%[46.1 µM]	43%[38.3 µM]	14µM*	3.5µM*	3
CC(=O)c1ccc(NC(=O)/C=C/c2ccc(C)o2)cc1	x	x	x	x	x	5
Cc1ccc(NC2CC(=O)N(c3ccc(C)cc3)C2=O)cc1 (stereo unspecified)	-6%	-6%[46.1 µM]	30%[38.3 µM]	-8%	4%	-6
O=C(Oc1ccc(-c2cnc3ccccc3n2)cc1)c1cc([N+](=O)[O-])ccc1Cl	-8%	6%[46.1 µM]	-25%[38.3 µM]	-15%	0.22µM*	5
Cc1ccc(S(=O)(=O)NCC(=O)N/N=C/c2ccc(Cl)cc2Cl)cc1	-20%	-30%	-6%	-4%	7.1µM*	-7
O=C(Nc1nc2ccc(Cl)cc2s1)[C@@H]1CCCN1C(=O)c1cccs1	u	-19%	-3%	u	25µM*	x
CCC(CC)c1nnc(NC(=O)c2c(C)nn(Cc3ccccc3Cl)c2C)s1	-19%	u	-4%[38.3 µM]	-15%	u	1
COCCCNC(=O)CCc1nc(-c2ccccc2Cl)no1	1%	-16%[46.1 µM]	14%[38.3 µM]	-23%	19%	-5
Cc1oc(/N=C/c2c(O)ccc3ccccc23)c(C#N)c1C	-6%	1%[46.1 µM]	1%[38.3 µM]	-13%	35µM*	7
Clc1ccccc1-c1nc2nc3ccccc3nc2n1-c1ccc2c(c1)OCO2	-3%	-36%	9%	-16%	11µM*	x
O=C(NNC(=S)Nc1ccccc1)c1cccs1	1%	-7%	-3%	-7%	-11%	x
CSc1nsc(/C=C/Nc2ccc(F)cc2)c1C#N	x	-12%	14%	x	u	x
Cc1cccc(C(=O)N[C@H](C(=O)Nc2nc3ccccc3[nH]2)C(C)C)c1	x	37%	0%	x	10%	x
COc1ccc(CNC(=O)C2CC(=O)N(c3ccc(OCC(=O)N4CCCCC4)cc3)C2)cc1 (stereo unspecified)	4%	7%[46.1 µM]	19%[38.3 µM]	14µM*	u	-19
CCNC(=O)c1ccc(C2SCC(=O)N2CCc2ccccc2)cc1 (stereo unspecified)	0%	0%	6%	22µM*	-4%	x
CC(=O)Oc1ccc(Cl)cc1/C=C/c1ccc2ccccc2n1	-2%	u	-13%	u	-15%	-23
CN(C)c1ncnc2ccc(-c3ccoc3)cc12	x	x	6%	x	28µM*	x
O=C(Nc1ccc2c(c1)OCCO2)c1cccc(S(=O)(=O)N2CCOCC2)c1	-3%	-6%[46.1 µM]	6%[38.3 µM]	-11%	u	2
Cc1ccc2[nH]c3c(c2c1)CN(C(=O)CN1CCN(C(=O)c2ccco2)CC1)CC3	x	3%[7.67 µM]	x	x	x	x
COc1ccc(Cc2nnc(SCC(=O)N3CCCC(C)C3)o2)cc1 (stereo unspecified)	x	-7%	9%	x	0.89µM*	x
SMILES	ALOX12 inhib	NPSR antag	IMPase Li cell	HPGD block	ALDH1A1 block	IMPase inh
COc1ccc(-c2csc(NC3=NCCCCC3)n2)cc1	-6%	-12%	12%	-27%	-16%	x
CC(=O)NC(=S)Nc1ccc(NC(=S)NC(=O)/C=C/c2ccco2)cc1	x	8%	x	x	x	x
COc1ccc(NC(=S)Nc2ccc3cn[nH]c3c2)cc1	x	3%	4%	x	u	x
CC/C=C\C/C=C\C/C=C\CCCCCCCC(=O)O	-5%[0.00818 µM]	x	30%	-3%	10µM*!	-1
CCOc1ccc(NC(=S)Nc2cc(C)[nH]n2)cc1	x	0%	4%	x	14µM*	x
CCCCCCn1c(CN2CCN(Cc3ccccc3)CC2)nc2c1c(=O)n(C)c(=O)n2C	-2%	-11%[46.1 µM]	18%	-9%	u	9
COc1ccc(C/C(N)=N/OC(=O)C(c2ccccc2)c2ccccc2)cc1OC	-13%	-14%[46.1 µM]	x	x	6.3µM*	1
O=C(NCc1ccccc1)c1ccc(Cl)cc1[N+](=O)[O-]	-4%	-5%[46.1 µM]	-9%[38.3 µM]	13µM*	7%	-2
Cc1nc2ccccn2c1-c1ccnn1S(=O)(=O)c1ccc(F)cc1	x	38%	x	x	8%	x
Cc1ccc(-n2c(SCC(=O)NCc3ccco3)nnc2-c2cccnc2)cc1	3%	-10%[46.1 µM]	-2%	-17%	u	4
CCOc1ccc(OCC)c(NC(=O)c2[nH]c(C)c(C(C)=O)c2C)c1	5%	11%[46.1 µM]	7.1µM*	u	9%	-16
O=C(/C(=C\c1ccccc1)c1nc2ccccc2[nH]1)c1ccc(Cl)cc1	1%	10µM*	12%	-8%	12%	-11
CCOC(=O)C1=C(N)OC2=C(C(=O)CC(C)(C)C2)C1c1cccnc1 (stereo unspecified)	-1%	-9%[46.1 µM]	10%[38.3 µM]	1%	-1%	10
O=C(NCc1cccnc1)c1sc2cc(Cl)ccc2c1Cl	5%	u	-10%[38.3 µM]	u	2%	-7
CS/C(=C\[N+](=O)[O-])Nc1ccc(F)cc1	-3%	-17%[46.1 µM]	-10%[38.3 µM]	-13%	16µM*	-23
CC1(c2ccc3noc(-c4ccc(Cl)cc4)c3c2)OCCO1	-13%	19%[46.1 µM]	-9%[38.3 µM]	-23%	u	16
Cc1ccc(/C=C/C(=O)NCc2cccs2)cc1	1%	8%	3%	14µM*	u	x
O=C(c1ccccc1)N1CCN(C(=O)c2ccccc2)CC1	2%	-4%[46.1 µM]	-3%	0%	1%	5
CCC1CSC(Nc2ccc(C(=O)/C=C/c3ccc(OC)c(OC)c3)cc2)=N1 (stereo unspecified)	-6%	-22%	14%	18µM*	u	x
Cc1ccc(-n2nnnc2SCCNS(=O)(=O)c2ccccc2)cc1C	-10%	-9%[46.1 µM]	34%[38.3 µM]	-6%	5µM*	12
COc1cccc(CN2CCN(Cc3cc(OC)c(OC)cc3[N+](=O)[O-])CC2)c1	0%	-10%[46.1 µM]	4%[38.3 µM]	2%	25µM*	-7
NS(=O)(=O)c1ccc(NC(=S)NCc2ccc(Cl)cc2)cc1	-7%	-20%[46.1 µM]	4%[38.3 µM]	20µM*	22µM*	7
CCCCCCCCC(=O)N/N=C(\C)c1ccco1	5%	-8%	7%	-7%	5%	x
CCN1C(=O)c2cccc3c(S(=O)(=O)Nc4ccncc4)ccc1c23	-3%	u	-17%[38.3 µM]	u	u	-1

High-throughput results (PubChem)
